Out of some 2,100 compounds screened, about 210 (10%) were called active. Not shown: some 53% with an inconclusive outcome. Calls follow the shape of the dose curve; as a rule, active = well fitted inhibition curve with a large enough effect; inconclusive = small, poorly fitted or top-dose-only effect, or effect the other way; inactive = no such curve, though single readings can be large or run the other way. The list shows a part of the results.
test: IN Cell qHTS Assay for Inhibitors of the mTORC1 Signaling Pathway in MEF (Tsc2-/-, p53-/-) Cells: Sytravon; conditions: phospho-rpS6 immunofluorescence, 24 h; series mostly up to 38.3 µM; activity, negative = inhibition: at the top concentration; also: nearly all actives have a fitted effect of over 60% in size;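 as to activity, negative = inhibition: plate controls were DMSO wells for no effect and 7.5 nM rapamycin full pathway inhibition for full effect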
Summary of the method: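 Tsc2-/-, p53-/- MEFs (empty-vector) treated with compound 24 h at 37 degree Celsius, then fixed and stained for phospho-rpS6 Ser235/236 (Alexa-488) plus Hoechst. Reported as % positive cells, thresholds set against 7.5 nM rapamycin and DMSO wells.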
Potency is read from the fitted curve at half-maximal effect.

Compound | activity, negative = inhibition | Potency
COc1ccc(CCCc2nnc(SCC(=O)Nc3cccc(F)c3C)o2)cc1 | -25.4% (inactive) | 
Cc1c2cnn(CC(=O)NCc3ccccc3)c(=O)c2c(C)n1Cc1cccc(Cl)c1 | -19.8% (inactive) | 
COc1ccc(C(=O)CC2(O)C(=O)N(Cc3cccc(C(F)(F)F)c3)c3ccccc32)cc1 (configuration not stated) |  | 4.65 µM (active)
O=c1oc2ccccc2cc1-c1cn2cc(Cc3ccccc3F)sc2n1 | 17.9% (inactive) | 
COc1ccc(NC(=O)c2c(C)oc3ccc(O)c(CN4CCN(Cc5ccccc5)CC4)c23)cc1Cl | -18.9% (inactive) | 
COc1ccc(Cn2c(C(=O)O)c(CNCCc3cccs3)c3ccc(OC)cc32)cc1 | -23.6% (inactive) | 
COc1cccc(-c2ccc3c(N)c(C(=O)c4ccc(Cl)cc4)sc3n2)c1 |  | 10.4 µM (active)
COc1cc(NC(=O)c2cccc(F)c2)ccc1NC(=O)c1cc2ccccc2o1 |  | 16.5 µM (active)
COc1ccccc1Nc1cc(C(=O)NCCCN(C)C2CCCCC2)c2ccccc2n1 |  | 1.65 µM (active)
CCc1ccc(C(=O)c2cnc3ccc(F)cc3c2S(=O)(=O)c2ccccc2)cc1 |  | 4.65 µM (active)
CCCOc1ccc(Oc2nc(NCC(C)C)nc(N(C)C)n2)nn1 | -11.8% (inactive) | 
Cc1ccc(NC(=O)c2nc(S(=O)(=O)Cc3ccc(F)cc3)ncc2Cl)cc1C |  | 1.65 µM (active)
O=C(NCCSc1c(-c2ccc(F)cc2)[nH]c2ccccc12)c1ccc(S(=O)(=O)N2CCOCC2)cc1 | 4.61% (inactive) | 
O=C(Nc1ccc(Br)cc1)c1ccc(F)c(S(=O)(=O)N2CCc3ccccc32)c1 | 6.25% (inactive) | 
Cc1cc(C)c2c(=O)c3c(oc2c1)C(=O)N(Cc1ccc(F)cc1)C3c1cccc(O)c1 (configuration not stated) | -9.04% (inactive) | 
COc1ccc(CCNC(=O)c2nn(C)c3c2CSc2ccccc2-3)cc1OC | -7.86% (inactive) | 
COc1cc(NC(=O)Cn2nc(C(F)(F)F)c3c2CCCC3)c(OC)cc1Cl | -24% (inactive) | 
O=C(COc1ccc2oc3c(c2c1)CCCC3)Nc1cccc(Br)c1 | -25.2% (inactive) | 
Cc1cc(C)cc(NC(c2cccc(Cl)c2)c2nnc(-c3ccccc3)o2)c1 (configuration not stated) | 20.8% (inactive) | 
COc1ccc(NC(=O)c2c(C)oc3ccc(O)c(CN4CCCC(C)C4)c23)cc1 (configuration not stated) | -13.9% (inactive) | 
O=C(Nc1ccc(C(F)(F)F)cc1)c1cc(S(=O)(=O)NC2CCCCC2)ccc1F | 6.25% (inactive) | 
COc1ccc(C(=O)Nc2cc(-c3nc4ccccc4s3)ccc2OC)cc1 | -10.3% (inactive) | 
NS(=O)(=O)c1ccc(CCNC(=O)C2COc3ccccc3C2)cc1 (configuration not stated) | 0.324% (inactive) | 
Cc1ccc(-c2nc3ncccc3o2)cc1NC(=O)COc1ccc(C(C)C)cc1 | -20.9% (inactive) | 
COc1ccc(NC(=O)CCS(=O)(=O)c2nc(-c3cccs3)cc(C(F)(F)F)n2)cc1OC |  | 16.5 µM (active)
CCOC(=O)c1c(-c2ccccc2)oc2ccc(N(C(C)=O)S(=O)(=O)c3ccc(CC)cc3)cc12 | -2.37% (inactive) | 
O=C(NCC1CCN(Cc2cccc(Cl)c2)CC1)Nc1ccc(F)c(Cl)c1 | -100% (inactive) | 
